Source: PubChem BioAssay (NCATS)
Inconclusive results are not listed. Entries that show only a call come without a potency. Calls of active or inactive are those of the source. Unless noted, calls come from the whole dose curve.

Columns and labels:
[1] = qHTS for Inhibitors of the Functional Ribonucleoprotein Complex (vRNP) of Lassa (LASV) Arenavirus: LASV Primary Screen - GLuc reporter signal (AID 1347082; calls by dose curve; tested in HEK293 reporter line; note: nearly all actives have a fitted effect of over 60% in size; note: potency is the fitted concentration of half-maximal effect)
[2] = qHTS for Inhibitors of the Functional Ribonucleoprotein Complex (vRNP) of Lassa (LASV) Arenavirus: Viability assay - alamar blue signal for LASV Primary Screen (AID 1347083; calls by dose curve; tested in HEK293 reporter line; note: nearly all actives have a fitted effect of over 80% in size; note: potency is the fitted concentration of half-maximal effect)
[3] = target: Nucleoprotein (Lymphocytic choriomeningitis virus (strain Armstrong)) (UniProt P09992); test: qHTS for Inhibitors of the Functional Ribonucleoprotein Complex (vRNP) of Lymphocytic Choriomeningitis Arenaviruses (LCMV): LCMV Primary Screen - GLuc reporter signal (AID 1347086); note: nearly all actives have a fitted effect of over 70% in size; note: potency is the fitted concentration of half-maximal effect
Chain of Nucleoprotein (Lymphocytic choriomeningitis virus (strain Armstrong)) (P09992 whole entry, looked up): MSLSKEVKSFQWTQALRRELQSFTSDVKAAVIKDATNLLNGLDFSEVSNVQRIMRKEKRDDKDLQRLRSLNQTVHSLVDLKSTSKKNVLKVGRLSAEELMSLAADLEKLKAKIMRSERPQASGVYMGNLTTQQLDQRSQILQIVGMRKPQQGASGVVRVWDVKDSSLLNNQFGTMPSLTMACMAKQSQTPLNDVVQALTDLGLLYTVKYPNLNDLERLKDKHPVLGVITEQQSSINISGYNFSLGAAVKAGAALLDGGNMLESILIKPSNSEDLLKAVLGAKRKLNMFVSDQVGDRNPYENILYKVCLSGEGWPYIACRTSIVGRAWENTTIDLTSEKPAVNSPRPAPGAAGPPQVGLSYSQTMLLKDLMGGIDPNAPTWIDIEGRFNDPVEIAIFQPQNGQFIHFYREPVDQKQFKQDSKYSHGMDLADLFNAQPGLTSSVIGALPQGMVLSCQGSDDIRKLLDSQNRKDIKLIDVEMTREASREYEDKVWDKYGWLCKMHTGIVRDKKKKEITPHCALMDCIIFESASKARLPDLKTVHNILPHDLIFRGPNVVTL

[4] = Confirmatory qHTS for VERO E6 Cytotoxicity Assay: Counterscreen for SARS-CoV-2 CPE Assay (AID 1508605); note: nearly all actives have a fitted effect of over 60% in size; note: potency is the fitted concentration of half-maximal effect
[5] = Confirmatory qHTS for activators (rescue) of SARS-CoV-2 Cytopathic Effect (CPE) (AID 1508606); note: potency is the fitted concentration of half-maximal effect; nearly all actives have a fitted effect of over 70% in size
[6] = Cytotoxicity counterscreen for inhibitors of SARS-CoV-2 cell entry (AID 1645845); note: nearly all actives have a fitted effect of over 50% in size
In short: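 Counterscreen run in the same HEK293-ACE2 line as the pseudotyped-particle entry assay, without particles. Viability after 48 h at 37 C was read as ATP luminescence, scaled between cell-containing and cell-free wells.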

[7] = Primary qHTS to identify inhibitors of SARS-CoV-2 cell entry (AID 1645846); conditions: activity change, negative = inhibition: at 57.1 µM (top of the series) unless noted; note: nearly all actives have a fitted effect of over 45% in size
In short: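 Inhibition of spike-mediated entry was scored in human ACE2-transfected Expi293F cells. Particles were MLV-pseudotyped with Wuhan-Hu-1 S carrying a 19-aa C-terminal deletion; signal was luciferase after two days, scaled between spike PP and fusion-protein-free PP.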

[8] = target: Cytochrome P450 1A2 (Homo sapiens) (UniProt P05177); test: p450-cyp1a2 (AID 410); note: potency is the fitted concentration of half-maximal effect
Chain of Cytochrome P450 1A2 (Homo sapiens) (P05177 whole entry, looked up): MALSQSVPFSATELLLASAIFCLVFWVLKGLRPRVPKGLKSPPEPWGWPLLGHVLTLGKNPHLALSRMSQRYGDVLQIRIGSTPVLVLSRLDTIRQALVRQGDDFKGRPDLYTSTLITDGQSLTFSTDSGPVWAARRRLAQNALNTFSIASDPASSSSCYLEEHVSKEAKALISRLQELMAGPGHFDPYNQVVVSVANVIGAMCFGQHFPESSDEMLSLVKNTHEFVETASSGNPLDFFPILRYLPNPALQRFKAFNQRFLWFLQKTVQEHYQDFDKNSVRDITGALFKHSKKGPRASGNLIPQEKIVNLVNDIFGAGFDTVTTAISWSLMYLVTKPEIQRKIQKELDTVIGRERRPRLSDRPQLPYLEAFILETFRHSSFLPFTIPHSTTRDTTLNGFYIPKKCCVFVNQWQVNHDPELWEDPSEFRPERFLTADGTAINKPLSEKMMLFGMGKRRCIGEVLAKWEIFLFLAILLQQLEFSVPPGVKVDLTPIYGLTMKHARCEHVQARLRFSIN
In short: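 20nM CYP1A2, 100uM Luciferin-ME (=Km), 100mM KPO4; cpd 10 min RT; +NADPH regen, 60 min RT; stop/detect 20 min; luminescence. Normalized to furafylline 57 uM = full inhibition.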

[9] = target: Glucocorticoid receptor (Homo sapiens) (UniProt P04150); test: GR-GFP Redistribution (AID 450;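 active = compounds whose dose series gives a full or clear partial fitted curve of increased nuclear translocation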; note: potency is the fitted concentration of half-maximal effect); conditions: U2OS GR-GFP nuclear translocation, laser cytometry, 2 h
Chain of Glucocorticoid receptor (Homo sapiens) (P04150 whole entry, looked up, the tested form may be a part): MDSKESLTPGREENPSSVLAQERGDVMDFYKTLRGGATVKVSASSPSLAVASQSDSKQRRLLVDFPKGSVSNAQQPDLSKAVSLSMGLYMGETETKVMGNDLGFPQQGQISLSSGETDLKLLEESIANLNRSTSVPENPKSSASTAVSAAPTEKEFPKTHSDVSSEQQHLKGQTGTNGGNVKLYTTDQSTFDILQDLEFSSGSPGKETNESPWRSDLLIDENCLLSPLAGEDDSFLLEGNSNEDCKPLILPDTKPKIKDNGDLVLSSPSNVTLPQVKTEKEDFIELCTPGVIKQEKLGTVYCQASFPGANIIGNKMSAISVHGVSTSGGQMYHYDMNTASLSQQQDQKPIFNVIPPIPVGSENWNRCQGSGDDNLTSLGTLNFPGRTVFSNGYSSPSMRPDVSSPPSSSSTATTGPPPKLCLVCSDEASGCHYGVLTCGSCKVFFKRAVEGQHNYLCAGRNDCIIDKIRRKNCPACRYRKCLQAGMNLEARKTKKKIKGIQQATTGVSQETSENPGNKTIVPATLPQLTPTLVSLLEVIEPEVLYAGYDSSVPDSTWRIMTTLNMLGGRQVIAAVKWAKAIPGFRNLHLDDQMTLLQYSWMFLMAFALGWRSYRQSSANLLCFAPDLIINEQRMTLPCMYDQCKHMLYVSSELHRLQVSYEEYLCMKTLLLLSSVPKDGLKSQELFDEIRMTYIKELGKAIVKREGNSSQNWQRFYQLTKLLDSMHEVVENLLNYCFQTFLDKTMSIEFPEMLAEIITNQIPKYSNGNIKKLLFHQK

[10] = target: Glucocorticoid receptor (Homo sapiens) (UniProt P04150); test: GR-EFC Redistribution (AID 451); conditions: CHO-K1 GR-EFC translocation, beta-gal luminescence, 2 h; note: potency is the fitted concentration of half-maximal effect
In short: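 CHO-K1 cells expressing nuclear EA and GR-ED fragments of b-gal; compounds titrated up to 46 uM final, 2 h at 37 C. GR nuclear translocation read as complemented b-gal luminescence after 1 h RT detection.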

[11] = target: Mitogen-activated protein kinase 10 (Mus musculus) (UniProt Q61831); test: JNK3 AlphaScreen Assay (AID 530; active = well fitted curve in either direction with a large enough effect, not every such curve was filed as active;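 note: kinase came from lysate of stimulated human HepG2 cells; signal reports phosphorylation of biotinylated GST-cJun 1-79 at Ser73 with 10 µM ATP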)
In short: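 HepG2 lysate (IL-1b/TNFa pre-activated) + biotin-GST-cJun 1-79 + anti-pSer73 cJun; cpd titration, 15 min RT; ATP 10 uM start; Tris pH 7.6, MgCl2, DTT, vanadate; beads in EDTA buffer; AlphaScreen.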

[12] = target: 3',5'-cyclic-AMP phosphodiesterase 4B (Homo sapiens) (UniProt Q07343); test: qHTS Assay for Inhibitors of PDE-IV (AID 607; active = well fitted activation curve with a large enough effect in the main read-out, with a control signal flat, not every such curve was filed as active)
Chain of 3',5'-cyclic-AMP phosphodiesterase 4B (Homo sapiens) (Q07343 whole entry, looked up): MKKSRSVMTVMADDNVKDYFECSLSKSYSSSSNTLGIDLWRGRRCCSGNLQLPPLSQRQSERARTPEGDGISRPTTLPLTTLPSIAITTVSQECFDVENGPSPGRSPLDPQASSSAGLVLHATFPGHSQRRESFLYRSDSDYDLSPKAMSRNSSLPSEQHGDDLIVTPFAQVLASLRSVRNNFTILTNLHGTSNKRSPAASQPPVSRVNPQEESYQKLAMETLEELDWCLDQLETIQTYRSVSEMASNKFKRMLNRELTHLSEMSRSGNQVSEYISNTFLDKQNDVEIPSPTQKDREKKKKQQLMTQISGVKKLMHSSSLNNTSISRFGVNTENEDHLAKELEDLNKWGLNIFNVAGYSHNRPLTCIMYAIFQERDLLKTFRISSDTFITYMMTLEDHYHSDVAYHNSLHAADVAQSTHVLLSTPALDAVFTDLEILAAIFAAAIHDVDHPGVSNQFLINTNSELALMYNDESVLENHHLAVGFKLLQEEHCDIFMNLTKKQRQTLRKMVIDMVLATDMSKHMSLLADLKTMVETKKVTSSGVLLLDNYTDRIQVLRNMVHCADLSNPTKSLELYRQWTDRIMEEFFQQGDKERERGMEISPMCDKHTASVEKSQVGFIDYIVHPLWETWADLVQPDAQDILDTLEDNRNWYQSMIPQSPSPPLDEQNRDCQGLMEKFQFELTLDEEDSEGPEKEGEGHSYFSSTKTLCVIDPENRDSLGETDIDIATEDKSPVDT
In short: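 The readout is membrane depolarisation from a cAMP-sensing CNG channel, detected with a potential dye at ex 535/em 590. Cells were HEK293-derived (endogenous PDE-IV) at 1000 cells/well, titrated up to 22.9 uM final.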

[13] = target: Cytochrome P450 2C9 (Homo sapiens) (UniProt P11712); test: qHTS Assay for Inhibitors and Substrates of Cytochrome P450 2C9 (AID 883; active = well fitted curve in the direction sought with a large enough effect; an effect the other way counts as inactive or inconclusive; note: nearly all actives have a fitted effect of over 60% in size)
Chain of Cytochrome P450 2C9 (Homo sapiens) (P11712 whole entry, looked up): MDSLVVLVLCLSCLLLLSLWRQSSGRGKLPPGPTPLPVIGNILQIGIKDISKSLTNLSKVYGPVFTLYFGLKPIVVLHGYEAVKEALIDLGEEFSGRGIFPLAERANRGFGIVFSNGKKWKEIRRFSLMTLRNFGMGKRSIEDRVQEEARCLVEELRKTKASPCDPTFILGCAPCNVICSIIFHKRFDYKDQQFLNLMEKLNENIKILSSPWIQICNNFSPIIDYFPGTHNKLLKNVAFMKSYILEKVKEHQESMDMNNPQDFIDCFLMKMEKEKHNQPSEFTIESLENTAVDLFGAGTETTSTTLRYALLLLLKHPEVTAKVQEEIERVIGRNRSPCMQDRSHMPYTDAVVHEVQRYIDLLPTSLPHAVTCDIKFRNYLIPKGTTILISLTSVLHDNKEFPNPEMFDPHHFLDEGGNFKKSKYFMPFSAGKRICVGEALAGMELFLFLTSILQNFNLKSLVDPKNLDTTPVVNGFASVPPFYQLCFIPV
In short: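 10nM CYP2C9 + 100uM Luciferin-H (=KM), 25mM KPO4; cpd 10 min 37C; NADPH regen, 60 min 37C; stop/detect with P450 Glo-Buffer 20 min; luminescence. Norm. to 57uM sulphaphenazole as full inhibition.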

[14] = target: Cytochrome P450 3A4 (Homo sapiens) (UniProt P08684); test: qHTS Assay for Activators of Cytochrome P450 3A4 (AID 885; active = well fitted curve in the direction sought with a large enough effect; an effect the other way counts as inactive or inconclusive; note: nearly all actives have a fitted effect of over 65% in size)
Chain of Cytochrome P450 3A4 (Homo sapiens) (P08684 whole entry, looked up): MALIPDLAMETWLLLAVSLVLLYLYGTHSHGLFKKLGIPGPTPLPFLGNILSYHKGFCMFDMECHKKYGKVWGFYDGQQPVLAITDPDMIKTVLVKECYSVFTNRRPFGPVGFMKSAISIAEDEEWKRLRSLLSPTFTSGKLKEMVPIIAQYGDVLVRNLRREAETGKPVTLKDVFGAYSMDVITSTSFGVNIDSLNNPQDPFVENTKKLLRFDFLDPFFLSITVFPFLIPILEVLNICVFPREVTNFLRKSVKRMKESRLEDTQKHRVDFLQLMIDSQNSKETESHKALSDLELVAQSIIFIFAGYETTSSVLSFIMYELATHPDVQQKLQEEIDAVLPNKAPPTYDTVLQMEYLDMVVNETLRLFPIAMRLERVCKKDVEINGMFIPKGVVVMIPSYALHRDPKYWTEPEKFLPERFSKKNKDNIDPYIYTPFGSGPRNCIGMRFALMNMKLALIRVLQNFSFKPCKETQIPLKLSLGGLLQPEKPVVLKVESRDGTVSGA
In short: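 Activators are scored by enhanced luminescence from CYP3A4 conversion of luciferin-PPXE (25uM, equal to KM) to luciferin, after 60 min at RT with an NADPH-regenerating system.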

[15] = target: Cytochrome P450 2D6 (Homo sapiens) (UniProt P10635); test: qHTS Assay for Inhibitors and Substrates of Cytochrome P450 2D6 (AID 891; active = well fitted curve in the direction sought with a large enough effect; an effect the other way counts as inactive or inconclusive;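 note: luciferin methyl ether substrate demethylated by CYP2D6 with NADPH regeneration; nearly all actives have a fitted effect of over 60% in size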)
Chain of Cytochrome P450 2D6 (Homo sapiens) (P10635 whole entry, looked up): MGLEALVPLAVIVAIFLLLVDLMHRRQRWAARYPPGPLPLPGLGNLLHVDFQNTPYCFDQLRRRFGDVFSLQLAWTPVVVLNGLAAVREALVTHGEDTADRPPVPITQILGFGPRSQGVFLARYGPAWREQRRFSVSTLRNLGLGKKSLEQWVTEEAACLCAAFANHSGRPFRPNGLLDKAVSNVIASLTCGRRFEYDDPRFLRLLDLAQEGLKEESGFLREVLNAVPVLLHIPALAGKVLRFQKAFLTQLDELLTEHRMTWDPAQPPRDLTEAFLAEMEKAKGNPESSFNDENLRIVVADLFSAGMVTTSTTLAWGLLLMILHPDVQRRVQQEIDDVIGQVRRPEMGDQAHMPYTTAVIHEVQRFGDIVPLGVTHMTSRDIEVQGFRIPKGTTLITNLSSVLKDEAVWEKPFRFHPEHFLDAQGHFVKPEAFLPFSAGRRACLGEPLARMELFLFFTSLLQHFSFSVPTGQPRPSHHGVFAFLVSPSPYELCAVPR
In short: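 Luminescent read-out of luciferin formed by 5 nM human CYP2D6 demethylating 30 uM Luciferin-ME EGE (Km level) over 60 min at room temperature after NADPH regeneration addition. Data normalized to full inhibition by 1.43 uM quinidine.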

[16] = target: Cytochrome P450 2C19 (Homo sapiens) (UniProt P33261); test: qHTS Assay for Inhibitors and Substrates of Cytochrome P450 2C19 (AID 899; active = well fitted curve in the direction sought with a large enough effect; an effect the other way counts as inactive or inconclusive; note: nearly all actives have a fitted effect of over 60% in size)
Chain of Cytochrome P450 2C19 (Homo sapiens) (P33261 whole entry, looked up): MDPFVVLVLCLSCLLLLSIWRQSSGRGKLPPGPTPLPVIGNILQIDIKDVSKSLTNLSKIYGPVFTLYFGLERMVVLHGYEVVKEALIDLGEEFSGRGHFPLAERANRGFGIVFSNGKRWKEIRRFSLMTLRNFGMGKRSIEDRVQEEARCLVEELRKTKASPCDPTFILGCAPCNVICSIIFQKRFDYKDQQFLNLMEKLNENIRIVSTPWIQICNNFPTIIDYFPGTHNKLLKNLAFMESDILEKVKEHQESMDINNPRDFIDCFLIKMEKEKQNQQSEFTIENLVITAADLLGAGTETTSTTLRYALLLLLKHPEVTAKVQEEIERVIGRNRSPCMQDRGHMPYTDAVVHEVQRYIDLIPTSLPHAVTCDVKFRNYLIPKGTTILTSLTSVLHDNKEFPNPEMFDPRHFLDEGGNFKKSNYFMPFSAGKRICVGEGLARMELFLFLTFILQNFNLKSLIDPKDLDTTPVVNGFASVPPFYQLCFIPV
In short: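 Luminescent read-out of luciferin formed from Luciferin-H EGE (10uM, equal to KM). Enzyme 5nM in 50mM KPO4; compound added, 10 min at 37C, then NADPH regenerating system for 60 min at 37C. Full inhibition defined by 57uM ketoconazole.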

[17] = Confirmation and Secondary Assay for Modulators of Hemoglobin Beta Chain Splicing at IVS2 654 locus (AID 910; active = well fitted curve in the direction sought with a large enough effect; an effect the other way counts as inactive or inconclusive;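 note: HeLa cells stably carrying EGFP split by mutant beta-globin IVS2-654 intron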)
In short: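 HeLa cells stably expressing EGFP interrupted by β-globin IVS2-654 intron, seeded overnight in Opti-MEM/2% FCS, then treated 2 days at 37 °C. Restored splicing read as total peak GFP intensity per well by laser scanning cytometry (488 nm excitation, 500–520 nm emission); 500 nM antisense PNA as control.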

[18] = Confirmation and Secondary Assay for Modulators of Hemoglobin Beta Chain Splicing at IVS2 705 locus (AID 930; active = well fitted curve in the direction sought with a large enough effect; an effect the other way counts as inactive or inconclusive;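 note: HeLa cells stably expressing the EGFP-705 splicing reporter; GFP fluorescence per well restored by corrected splicing of the IVS2-705 intron in EGFP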)
In short: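 Read-out: total peak GFP fluorescence per well (488 nm excitation, 500-520 nm emission) by laser-scanning cytometry. Cells: HeLa EGFP-705 splicing reporter, 2 days compound exposure in Optimem/2% FCS.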

[19] = target: DNA dC->dU-editing enzyme APOBEC-3G (Homo sapiens) (UniProt Q9HC16); test: qHTS for inhibitors of Vif-A3G interactions: Validation (AID 588379; active = well fitted curve in the direction sought with a large enough effect; an effect the other way counts as inactive or inconclusive)
Chain of DNA dC->dU-editing enzyme APOBEC-3G (Homo sapiens) (Q9HC16 whole entry, looked up): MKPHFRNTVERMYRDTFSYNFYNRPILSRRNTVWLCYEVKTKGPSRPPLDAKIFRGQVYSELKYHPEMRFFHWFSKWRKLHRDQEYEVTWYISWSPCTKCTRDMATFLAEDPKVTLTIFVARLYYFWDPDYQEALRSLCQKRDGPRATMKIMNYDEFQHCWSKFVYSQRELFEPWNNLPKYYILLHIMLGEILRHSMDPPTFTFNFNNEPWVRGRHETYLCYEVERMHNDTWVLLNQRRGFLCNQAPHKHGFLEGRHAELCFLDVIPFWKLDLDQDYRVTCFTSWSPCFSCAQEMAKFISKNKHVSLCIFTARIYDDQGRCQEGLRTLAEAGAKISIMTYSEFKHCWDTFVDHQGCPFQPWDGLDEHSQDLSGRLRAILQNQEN
In short: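 Yellow fluorescence (Ex 488, Em 500-530) of Vif-coexpressing HeLa A3G-eYFP cells, scanned by Acumen cytometer, reports blocked A3G degradation. Cells plated at 700/well overnight at 37 deg C before compound addition, then a further overnight compound incubation at 37 deg C.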

[20] = tested on: Zika virus NS2B-NS3 protease; test: Primary screen GU AMC qHTS for Zika virus inhibitors (AID 1347154; active = well fitted curve in the direction sought with a large enough effect; an effect the other way counts as inactive or inconclusive; note: nearly all actives have a fitted effect of over 70% in size)
In short: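 Unlinked Zika NS2B hydrophilic domain–NS3 protease complex at 25 nM in 10 mM Tris-HCl pH 8.0, 0.01% Tween 20, with an AMC peptide substrate. Fluorescence change (340/450 nm) over 15 min at room temperature, normalized to controls, fitted to 4-parameter Hill.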

[21] = Primary qHTS for small molecule stabilizers of the endoplasmic reticulum resident proteome: Secreted ER Calcium Modulated Protein (SERCaMP) assay (AID 1508630; active = well fitted curve in the direction sought with a large enough effect; an effect the other way counts as inactive or inconclusive)
In short: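 The SH-SY5Y reporter protocol was run at 3 concentrations up to 38.3 uM (primary) or 11 concentrations (follow-up): 16 h compound, 100 nM thapsigargin for 4 h, then extracellular luciferase luminescence.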

[22] = Confirmatory qHTS to identify inhibitors of SARS-CoV-2 cell entry (AID 1645844); note: potency is the fitted concentration of half-maximal effect; nearly all actives have a fitted effect of over 45% in size
In short: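 HEK293-ACE2, overnight seeding; cpd 1 h, 37C/5% CO2; + SARS-CoV-2-S MLV PP (Wuhan-Hu-1, ΔC19); 48 h; Bright-Glo luminescence. Data normalised to S PP and bald PP wells.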

[23] = VSVG counterscreen qHTS to identify inhibitors of SARS-CoV-2 cell entry (AID 1645847); note: potency is the fitted concentration of half-maximal effect; nearly all actives have a fitted effect of over 65% in size
In short: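 Luminescence from a luciferase reporter, normalised to bald particle and VSV-G pseudotyped particle wells, is the read-out. Cells are HEK293 expressing human ACE2, exposed to compound 1 h before a 48 h particle infection at 37 °C.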

Q: Which results are given for `CC(C)(C)Cn1c(N)nc2ccc(-c3[nH]c(C(C)(C)C)nc3-c3ccc(F)cc3)nc21`?
A: Potency [1]: inactive; Potency [2]: inactive; Potency [3]: inactive; Potency [4]: 11.2 µM (active); Potency [5]: 1.58 µM (active)

Q: For `Cc1cc(Cl)ccc1OCCCC(=O)NO`, which Potency [1] is on record?
A: inactive

Q: What about the Potency [2] of the same compound?
A: 24.3 µM (active)

Q: And the Potency [3]?
A: inactive

Q: What about the Potency [6] of the same compound?
A: inactive

Q: And the activity change, negative = inhibition [7]?
A: -10.4%

Q: With `CC(C)(C)NC(=O)[C@H]1CN(Cc2cccnc2)CCN1C[C@@H](O)C[C@@H](Cc1ccccc1)C(=O)N[C@H]1c2ccccc2C[C@H]1O` as the compound, how does the Potency [1] read?
A: inactive

Q: What about the Potency [2] of the same compound?
A: inactive

Q: And the Potency [3]?
A: inactive

Q: For `COc1cccc2c1cc([N+](=O)[O-])c1c(C(=O)O)cc3c(c12)OCO3`, which Potency [8] is on record?
A: 31.6 µM (active)

Q: And the Potency [9]?
A: > 46 µM (inactive)

Q: What about the Potency [10] of the same compound?
A: > 46 µM (inactive)

Q: What about the outcome [11] of the same compound?
A: inactive

Q: What about the Potency [12] of the same compound?
A: inactive

Q: And the Potency [13]?
A: inactive

Q: What about the Potency [14] of the same compound?
A: inactive

Q: And the Potency [15]?
A: inactive

Q: What about the Potency [16] of the same compound?
A: inactive

Q: What about the Potency [17] of the same compound?
A: inactive

Q: And the outcome [18]?
A: inactive

Q: And the Potency [19]?
A: inactive

Q: And the Potency [1]?
A: inactive

Q: And the Potency [2]?
A: inactive

Q: What about the Potency [3] of the same compound?
A: inactive

Q: What about the Potency [20] of the same compound?
A: inactive

Q: And the Potency [21]?
A: inactive

Q: What does the source list for `NC(=O)c1cccc2cn(-c3ccc([C@@H]4CCCNC4)cc3)nc12`?
A: Potency [1]: inactive; Potency [2]: 10.9 µM (active); Potency [3]: inactive; Potency [4]: inactive; Potency [5]: 11.2 µM (active); Potency [22]: 4.29 µM (active); Potency [23]: 2.15 µM (active)

Q: What does the source list for `CC(C)(N)c1ccc(-c2nc3ccccc3nc2-c2ccccc2)cc1`?
A: Potency [1]: inactive; Potency [2]: 19.3 µM (active); Potency [3]: inactive; Potency [5]: 10 µM (active); Potency [6]: inactive; activity change, negative = inhibition [7]: -19.6%

Q: With `CC(=O)O[C@@H]1/C=C/[C@](C)(O)C[C@@H](C)C/C=C/[C@H]2[C@H](O)C(C)=C(C)[C@H]3[C@H](Cc4ccccc4)NC(=O)[C@@]123` as the compound, how does the Potency [1] read?
A: inactive

Q: And the Potency [2]?
A: 2 µM (active)

Q: What about the Potency [3] of the same compound?
A: inactive

Q: Which Potency [1] does the source give for `NC(=O)c1c[nH]c2ccccc12` here?
A: inactive

Q: And the Potency [2]?
A: inactive

Q: What about the Potency [3] of the same compound?
A: inactive

Q: With `COc1cc2c(cc1-c1c(C)noc1C)ncc1[nH]c(=O)n([C@H](C)c3ccccn3)c12` as the compound, how does the Potency [1] read?
A: 13.7 µM (active)

Q: What about the Potency [2] of the same compound?
A: 17.2 µM (active)

Q: What about the Potency [3] of the same compound?
A: 9.68 µM (active)

Q: And the Potency [6]?
A: inactive

Q: Which results are given for `O=C(CCCCCCC(=O)Nc1cccnc1)NO`?
A: Potency [1]: inactive; Potency [2]: 19.3 µM (active); Potency [3]: inactive; Potency [7]: inactive

Q: What does the source list for `CN1N=C(N)c2cn([C@@H]3O[C@H](COP(=O)(O)O)[C@@H](O)[C@@H]3O)c3ncnc1c23`?
A: Potency [1]: inactive; Potency [2]: 34.3 µM (active); Potency [3]: inactive; activity change, negative = inhibition [7]: -94.7%
